Assay outcomes deposited in PubChem by National Center for Advancing Translational Sciences (NCATS).
hNpr1 antagonist – human Npr1 receptor antagonism; HEK293 hNpr1 GloSensor cGMP, ANP-stimulated luminescence; Potency, µM (titrated, usually from 46.3 µM), usual class: inhibitors; actives 1.6% (n = 76,000); P16066; calls by dose curve; further: nearly all actives have a fitted effect of over 60% in size
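Compound pre-incubated 30 min at room temperature on GloSensor-loaded HEK293 cells stably carrying hNpr1 and the pGS-40F cGMP biosensor. Stimulation uses hNppA at 0.1 nM final; luminescence is taken at baseline and 20 min post-agonist.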
3T3 cytotox – cytotoxic compounds in NIH 3T3 cells; NIH 3T3 viability, CellTiter-Glo ATP luminescence, 48-72 h; Potency, µM (titrated, usually from 96.7 µM), hits mostly inhibitors; actives 4.3% (n = 94,000); further: nearly all actives have a fitted effect of over 55% in size
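Luminescent ATP readout (CellTiter-Glo, 10 min RT) after 48 or 72 hr compound exposure of NIH 3T3 cells seeded at 400 cells/well in 1536-well format; quantitative HTS.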
HEK cytotox – cytotoxic compounds in HEK 293 cells; HEK 293 viability, ATP luminescence (CellTiter-Glo), 48-72 h; Potency, µM (top dose mostly 115 µM), most hits filed as inhibitors; actives 6.6% (n = 94,000); AID 1345083; further: nearly all actives have a fitted effect of over 60% in size
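HEK 293 seeded at 250 cells/well receive compound via pintool. After 48 or 72 hr at 37 degree Celsius, 5% CO2 and 95% humidity, CellTiter-Glo is dispensed and luminescence read following 10 min at room temperature.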
GPT2 inhibitor – blocks human glutamate pyruvate transaminase 2. AID 1671188. Potency, µM (titrated, usually from 57.7 µM), most hits filed as inhibitors. Recombinant GPT2, coupled pyruvate oxidase/HRP Amplex Red fluorescence. actives 0.25% (n = 100,000). Q8TD30; further: nearly all actives have a fitted effect of over 60% in size
Target sequence (Q8TD30 whole entry, looked up): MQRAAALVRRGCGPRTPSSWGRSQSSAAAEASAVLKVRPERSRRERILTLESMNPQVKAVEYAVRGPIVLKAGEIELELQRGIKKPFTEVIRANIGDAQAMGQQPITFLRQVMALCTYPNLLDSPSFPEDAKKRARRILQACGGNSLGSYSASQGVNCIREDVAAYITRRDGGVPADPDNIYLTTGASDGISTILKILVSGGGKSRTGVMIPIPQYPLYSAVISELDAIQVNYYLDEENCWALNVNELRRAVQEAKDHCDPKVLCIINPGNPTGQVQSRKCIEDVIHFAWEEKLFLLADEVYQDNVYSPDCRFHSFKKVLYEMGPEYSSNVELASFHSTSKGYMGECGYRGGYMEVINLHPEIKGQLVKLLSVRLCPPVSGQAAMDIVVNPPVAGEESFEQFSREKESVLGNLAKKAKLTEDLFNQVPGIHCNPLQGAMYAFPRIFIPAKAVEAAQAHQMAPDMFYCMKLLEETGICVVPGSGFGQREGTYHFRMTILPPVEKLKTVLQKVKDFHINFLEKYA
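Fluorescence read-out: pyruvate from GPT2 turnover coupled to pyruvate oxidase, HRP and Amplex Red (0.2mM ThPP, 0.2U/mL PO and HRP, 50uM Amplex final). Substrates 250uM a-KG, 2mM L-alanine; enzyme 10ng/uL; 30 min RT.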
Luciferase inh – Photinus pyralis luciferase inhibition. actives 2.5% (n = 76,000). AID 1347043. P08659. purified P. pyralis luciferase, luminescence, biochemical. Potency, µM (highest dose often 115 µM), most hits filed as inhibitors; further: nearly all actives have a fitted effect of over 65% in size
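Cell-free enzyme assay, 10nM P. pyralis luciferase, luciferin and ATP each at 10uM. Inhibition profiled over a 6-point titration, read as luminescence.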
Hits are given with their value; i = inactive; ? = inconclusive; nt = not tested or not shown; ! = a repeat was not active. In the library only some 10% were active in any assay of this set; here they are far more common. Unless noted, the call rests on the fitted dose curve; in most records, active means well fitted curve in the direction sought with a large enough effect; inconclusive means small, poorly fitted or top-dose-only effect, or another doubt; inactive means no such curve, though single readings can be large; an effect the other way counts as inactive or inconclusive.

SMILES	hNpr1 antagonist	3T3 cytotox	HEK cytotox	GPT2 inhibitor	Luciferase inh
O=C(NC1CCCN(Cc2ccc(-c3cncnc3)cc2)C1)c1ccc(C(F)(F)F)cc1 (centres undefined)	nt	?	?	i	nt
Cc1cccc(OCC(=O)N2CCC(N3C(=O)CCC3C(=O)NCc3ccccc3)CC2)c1 (centres undefined)	nt	i	i	i	nt
Cc1nn(-c2ccccc2)c2c1C(C(C)C)N(C1CCN(C(=O)N3CCOCC3)C1)C2=O (centres undefined)	nt	?	79.4µM	nt	nt
O=C(NCc1nnc2cc(-c3nc(C4CC4)no3)ccn12)c1c(F)cccc1F	i	?	35µM	i	i
Cc1nc(CN2C[C@H](C(=O)Nc3cccc(F)c3)C[C@@H]2c2ccc(F)cc2)cs1	i	40µM	40µM	?	i
C[C@](Cc1ccc(O)c(O)c1)(NN)C(=O)O	nt	nt	nt	i	nt
COc1ccccc1-c1ccc(CN2CCCCC2C(=O)N2CCC(c3ccccc3)CC2)cc1 (centres undefined)	nt	40µM	25µM!	nt	nt
COc1ccc(C(=O)N[C@@H]2CN(C(=O)Nc3ccccc3)CCC[C@H]2O)cc1	i	?	?	i	i
C=CCOC(=O)Nc1nc2c(s1)C[C@@H]1[C@](C)(CO)[C@H](O)CC[C@@]1(C)[C@@H]2CC(=O)NC1CCCCC1	i	?	?	?	i
COc1ccc(NC(=O)[C@@H]2C[C@H](c3ccc(F)cc3)N(Cc3csc(C)n3)C2)cc1OC	i	?	?	i	i
COc1ccc(-c2ccc(C(=O)NCC3CC3)c(Cl)c2)nn1	nt	i	i	nt	nt
CCC(=O)NC[C@H]1Cn2cc(-c3ccc(OC)cc3)nc2CO1	i	i	i	i	63µM
CN1C[C@@H](NS(=O)(=O)Cc2ccccc2)C[C@H]1c1nc(-c2ccc3c(c2)OCO3)no1	i	i	i	i	i
CC1(c2ccccc2)N(Cc2cccnc2)C(=O)OC12CCN(C(=O)Cc1ccc(Cl)cc1)CC2 (centres undefined)	i	?	?	i	i
O=C1CC2(CCN(C(=O)C3CCCN(C(=O)Nc4ccccc4)C3)CC2)Oc2ccccc2N1 (centres undefined)	nt	?	32µM	i	nt
CC1=C[C@@H](CNCc2cccnc2)[C@H](C(C)C)C[C@H]1Cc1nnc(-c2ccc(N(C)C)cc2)o1	?	?	18µM	i	i
CCc1nc2c(c(-c3ccc(Cl)cc3)n1)CN(Cc1ccc(C)cc1)CC2	i	25.1µM	?	i	i
O=C(c1ccccc1Cl)N1CCCC(c2nn(-c3cccc(Cl)c3)c(=O)[nH]2)C1 (centres undefined)	i	35.5µM	35.5µM	i	i
CC(C)c1noc(CC2CCN(C(=O)c3ccc(F)cc3Cl)CC2)n1	?	i	?	i	i
CCc1cccc2c(C(CC(=O)N3CCCCC3)c3cccc(C)c3)c[nH]c12 (centres undefined)	i	i	?	i	i
CN1CC(=O)N(C2CCCC2)Cc2c(NCCc3ccc(Cl)cc3)ncnc21	nt	?	?	i	nt
COc1ccccc1-c1cccc(CN2CCC(NC(=O)Nc3ccccc3)CC2)c1	nt	17.8µM	22.4µM	?	nt
CSc1ccc(-c2cccc(C(=O)NCC(=O)NCc3cccc(F)c3)c2)cc1	nt	?	?	i	nt
O=C(/C=C/c1ccc(O)c(O)c1)O[C@H]1[C@H](OC2CCCCC2O)O[C@H](CO)[C@@H](O)[C@@H]1O (some centres undefined)	nt	nt	nt	4.5µM	nt
COCCn1c(C)nnc1-c1cc(-c2ccccc2Oc2ccccc2)ccn1	i	?	?	i	i
SMILES	hNpr1 antagonist	3T3 cytotox	HEK cytotox	GPT2 inhibitor	Luciferase inh
COc1ccc(CNC(=O)CNC(=O)c2cccc(-c3ccc(SC)cc3)c2)cc1OC	nt	?	31.6µM	i	nt
CN1CC(C(=O)NCc2cccs2)NC1=O (centres undefined)	nt	i	i	i	nt
COc1ccc2nc(C[C@@H]3C[C@@H](C(C)C)[C@H](CNC(=O)Nc4ccc(F)cc4)C=C3C)[nH]c2c1	i	40µM	28µM	i	i
CCn1nc(C)c(CCN(C)C(=O)C2CCN(c3cnn(Cc4ccccc4)c(=O)c3)C2)c1C (centres undefined)	nt	i	?	i	nt
Cc1nc2cnccn2c1C(=O)N1CCC(C#N)CC1	nt	i	i	nt	nt
Cc1nc(CN2C(=O)OC3(CCN(Cc4ccc(C(C)C)cc4)CC3)C2(C)c2ccccc2)cs1 (centres undefined)	i	44.7µM	?	i	i
Cc1ccc(NC(=O)c2ccc(Cn3ccn4nc5c(c4c3=O)CCCC5)cc2)cc1C	i	i	?	i	?
CN(C)c1cccc(-c2cnc(Nc3ccc4c(c3)OCCO4)c3c2CCO3)c1	?	i	?	i	3.5µM
Cc1ccsc1CN(Cc1cn(-c2ccccc2)nn1)C1CC1	i	?	?	i	?
Cc1cccc(CC(=O)N2CCCC(CN3CCCC3)CC2)c1 (centres undefined)	i	i	?	i	i
CC(C)N1CC[C@H](c2nc3ccc(C#N)cc3[nH]2)C1	i	i	i	i	39.8µM
CC(C)C[C@@H]1N[C@H](C(=O)NCc2ccncc2)Cc2cn(Cc3ccncc3)c3cccc1c23	i	?	50µM	i	i
COc1cccc([S+](=O)([O-])N2CCN(CCCn3nc4n(c3=O)CCCC4)CC2)c1	nt	i	i	nt	nt
COc1cccc(CN2CCC(Cc3ncc(C)n3CC3CC3)C2)c1OC (centres undefined)	i	?	45µM	i	i
N#Cc1cccc(C(=O)N2CC(c3nc(CCOCC4CCCC4)no3)C2)c1	nt	i	?	?	nt
COc1ncccc1CNC[C@H]1Cn2c(-c3ccc(Cl)cc3)cnc2CO1	i	89.1µM	?	i	i
CNC(=O)c1cccc(-c2cnc3[nH]cc(CC(=O)N4CCC(OC)CC4)c3c2)c1	i	89µM	i	i	?
CC(C)C(=O)N1CCC2(CC1)OC(=O)N(Cc1ccccc1)C2(C)c1cccnc1 (centres undefined)	i	20µM	i	i	i
COCCN1CCC2(C1)CN(C)c1ccc(C(=O)NCCOc3ccccc3)cc12 (centres undefined)	i	?	?	i	i
CCC1(C(=O)NC2CCCCCC2)CCCCC(=O)N1 (centres undefined)	i	i	i	i	i
O=C(CCc1ccnc(N2CCCC2)c1)N1CCN(c2cccc(Cl)c2)CC1	i	?	32µM	i	i
c1c(CC2CCCCC2)nnn1[C@H]1CO[C@H]2[C@@H]1OC[C@@H]2NCC1CCCCC1	i	?	?	i	i
O=C1NCCOCCN(C(=O)c2ccncc2)[C@H]2CCC[C@@H]12	i	i	i	i	i
COc1ccc(C(=O)Nc2nc3c(s2)C[C@@H]2[C@](C)(CO)[C@H](O)CC[C@@]2(C)[C@@H]3CC(=O)NCc2ccco2)cc1	i	?	79µM	i	i
CC(=O)Nc1cccc(-c2n[nH]c3c2CC(=O)N(CCOc2ccccc2)C3)c1	i	35µM	?	i	i
Cc1ccc(CN2CCC3(CC2)CNc2ccccc2[S+](=O)([O-])N3)cc1	i	?	?	i	i
